The values below come from PubChem BioAssay (NCATS).

The subject of test [1] is Zika virus NS2B-NS3 protease (unlinked complex). Description: Primary screen GU Rhodamine qHTS for Zika virus inhibitors: Unlinked NS2B-NS3 protease assay (AID 1347159). Note: % is set by controls: 0 for no effect and ±100 for the full control effect; nearly all actives have a fitted effect of over 60% in size. In a few lines:
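Buffer 10 mM Tris-HCl pH 8.0, 0.01% Tween 20. Unlinked protease 25 nM; compound preincubation 15 min, RT, protected from light. Substrate Rhod110, 1.5 microM; ~15% conversion in 15 min.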
(In general: Quantitative high-throughput screening tests each substance at several concentrations.)

In test [2] the test system is Zika virus NS2B-NS3 protease (linked construct). Description: Primary screen NINDS Rhodamine qHTS for Zika virus inhibitors (AID 1347160). Note: % is set by controls: 0 for no effect and ±100 for the full control effect; nearly all actives have a fitted effect of over 55% in size. The essentials:
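Aprotinin served as in-plate control. Conditions: 25 nM linked NS2B-NS3, pH 8.0 Tris buffer, titrated compounds, 15 min preincubation and 15 min reaction with 1.5 microM Rhod110 substrate at room temperature.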

Test [3] addresses Calcium and integrin-binding protein 1 (Homo sapiens) (UniProt Q99828). Description: Primary qHTS for Identification of Calcium Integrin Binding Protein 1 (CIB1) Competitor (AID 1508620).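 Note: GST tagged CIB1 binding a fluorescein labelled alphaIIb integrin peptide tracer; top concentration of the series differs between compounds; % is set by controls: 0 for no effect and ±100 for the full control effect.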 In a few lines: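 Fluorescence polarization competition: CIB1-GST (1 uM final) preincubated with compound 15 min at room temperature, then FITC-labeled alphaIIb peptide (100 nM final) added for another 15 min. Polarization read at Ex 480/Em 540.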

Test [4] deals with Glutathione peroxidase 1 (Homo sapiens) (UniProt P07203). Description: Primary qHTS Assay for Inhibitors of Recombinant Selenoprotein Glutathione Peroxidase 1 (GPX1) (AID 1845191). For activity, negative = inhibition: % is set by controls: 0 for no effect and ±100 for the full control effect. Note: nearly all actives have a fitted effect of over 65% in size. The essentials:
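GPX1 10 nM, GR 100 nM, GSH 1 mM, NADPH 0.5 mM, CHP 0.5 mM (final). 30-min cpd preincubation, RT. Ex340/Em450 read t=0, t=15 min.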

Test [5] has as its target Phospholipid hydroperoxide glutathione peroxidase GPX4 (Homo sapiens) (UniProt P36969). Description: Primary qHTS Assay for Inhibitors of Recombinant Selenoprotein Glutathione Peroxidase 4 (GPX4) (AID 1845192). Note: nearly all actives have a fitted effect of over 65% in size. In a few lines: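 qHTS, GR-coupled: GPX4 200 nM + cpd 30 min RT → GSH 1 mM, NADPH 0.5 mM, GR 100 nM → CHP 0.5 mM start; fluor 340/450 at t0 and t15 min; no-enzyme wells as control.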

Test [6] addresses Luciferin 4-monooxygenase (Photinus pyralis) (UniProt P08659). Description: Primary firefly luciferase (FLuc) qHTS assay for identification of artifact compounds. (AID 1845220).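 For activity change, negative = inhibition: plate controls were DMSO vehicle for no effect and no enzyme for full effect.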 Note: nearly all actives have a fitted effect of over 60% in size. Particulars: outcome: dose series up to 54.1 µM unless noted. The essentials: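 In this counter-screen for luciferase artifacts, test compounds met substrate (10 uM each luciferin and ATP) before 10 nM enzyme started the reaction. Light output was measured 5 min later.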

The nature of test [7]: Primary fluorescence-based thiol-reactive (MSTI) qHTS assay for identification of artifact compounds. (AID 1845221).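 Note: thiol-reactive compounds lower the probe fluorescence signal; nearly all actives have a fitted effect of over 65% in size.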 The essentials: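 One-hour, room-temperature, dark incubation of compound with 4 uM MSTI in PBS (pH 7.4, 2% DMSO) precedes a fluorescence read at 525 nm excitation, 598 nm emission; Hill-equation fitting yields concentration-response values.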
Test [8] relates to Nanoluciferase (engineered Oplophorus gracilirostris luciferase). Description: Primary Nanoluciferase (NLuc) qHTS assay for identification of artifact compounds. (AID 1845222).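 Note: NLuc secreted into diluted conditioned medium of S16 cells.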 In a few lines: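 Using secreted nanoluciferase in S16 culture medium (0.22 um filtered, 1:55 dilution), compounds were preincubated 15 min at RT. Signal was generated with Nano-Glo reagent (1:100) over 5 min.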

In the next test the test system is CRL-7250. Description: Cytotoxic Profiling of Annotated Libraries Using Quantitative High-Throughput Screening (AID 1296008). For max response: % is set by controls: 0 for no effect and ±100 for the full control effect. Note: nearly all actives have a fitted effect of over 60% in size. Note: potency is the fitted concentration of half-maximal effect. Conditions: Five cell lines viability, CellTiter-Glo ATP luminescence, 48-72 h; max response: active compounds read low. In a few lines: (§1)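 Compounds were pin-transferred onto cells and incubated 48 or 72 hr at 37 degree Celsius, 95% humidity. CellTiter-Glo was added, plates sat 10 min at room temperature, then ATP-coupled luminescence was imaged as the viability read-out.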
(Cellular ATP, detected with luciferase, serves as a proxy for viable cell number.)

A further test relates to NIH3T3. Described as above. Particulars: Five cell lines viability, CellTiter-Glo ATP luminescence, 48-72 h; max response: active compounds read low. In a few lines: as §1
In the next test the test system is C33A. Description: Primary qHTS to identify gynecologic anti-cancer compounds using libraries of approved drugs and bioactive compounds (AID 1345084). For activity change, negative = cytotoxicity: % is set by controls: 0 for no effect and ±100 for the full control effect. Note: nearly all actives have a fitted effect of over 55% in size. Note: potency is the fitted concentration of half-maximal effect. Particulars: Gynecologic cancer cell panel viability, ATPlite luminescence, 48 h; series mostly up to 57.5 µM. In a few lines:
(§2)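 In this quantitative HTS, cell killing is estimated from loss of ATP-dependent luciferase light. Cells see five compound concentrations over a 48 h exposure.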

The test system of a further test is CAOV3. The test is described as above. Particulars: Gynecologic cancer cell panel viability, ATPlite luminescence, 48 h; series mostly up to 57.5 µM. In a few lines:
as §2

Another test concerns CASKI. Described as above. Conditions: Gynecologic cancer cell panel viability, ATPlite luminescence, 48 h; series mostly up to 57.5 µM. In a few lines: as §2
The next test relates to Es-2. Described as above. Conditions: Gynecologic cancer cell panel viability, ATPlite luminescence, 48 h; series mostly up to 57.5 µM. The essentials:
as §2

The test system of another test is Hek293T. Described as above. Particulars: Gynecologic cancer cell panel viability, ATPlite luminescence, 48 h, control line for the selectivity index; series mostly up to 57.5 µM. The essentials: as §2
The test system of the next test is JEG-3. The description is as above. Particulars: Gynecologic cancer cell panel viability, ATPlite luminescence, 48 h; series mostly up to 57.5 µM. In a few lines: as §2
For a further test, the system named is OV90. The test is described as above. Conditions: Gynecologic cancer cell panel viability, ATPlite luminescence, 48 h; series mostly up to 57.5 µM. In a few lines: as §2
The next test deals with PA-1. The description is as above. Conditions: Gynecologic cancer cell panel viability, ATPlite luminescence, 48 h; series mostly up to 57.5 µM. The essentials: as §2
In the next test the test system is Tov-21-G. The test is described as above. Conditions: Gynecologic cancer cell panel viability, ATPlite luminescence, 48 h; series mostly up to 57.5 µM. The essentials: as §2
For a further test, the system named is Tov112D. The test is described as above. Conditions: Gynecologic cancer cell panel viability, ATPlite luminescence, 48 h; series mostly up to 57.5 µM. In a few lines: as §2

Values without a mark were called inactive. Results filed as inconclusive are left out. Calls of active or inactive are those of the source. Calls come from the whole dose curve; as a rule, active = well fitted curve in the direction sought with a large enough effect; inconclusive = small, poorly fitted or top-dose-only effect, or another doubt; inactive = no such curve, though single readings can be large; an effect the other way counts as inactive or inconclusive.

Chain of Phospholipid hydroperoxide glutathione peroxidase GPX4 (Homo sapiens) (P36969 whole entry, looked up): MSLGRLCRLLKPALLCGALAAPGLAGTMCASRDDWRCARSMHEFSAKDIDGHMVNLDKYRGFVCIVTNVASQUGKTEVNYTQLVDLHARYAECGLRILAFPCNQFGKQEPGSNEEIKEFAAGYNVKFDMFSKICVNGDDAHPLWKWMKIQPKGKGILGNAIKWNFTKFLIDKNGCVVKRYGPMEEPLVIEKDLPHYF
Chain of Calcium and integrin-binding protein 1 (Homo sapiens) (Q99828 whole entry, looked up): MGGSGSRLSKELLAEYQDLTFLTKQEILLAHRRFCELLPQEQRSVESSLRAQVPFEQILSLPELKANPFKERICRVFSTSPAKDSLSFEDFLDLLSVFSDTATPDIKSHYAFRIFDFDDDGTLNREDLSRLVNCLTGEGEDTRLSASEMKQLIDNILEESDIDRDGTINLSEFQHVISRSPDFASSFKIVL
Chain of Glutathione peroxidase 1 (Homo sapiens) (P07203 whole entry, looked up): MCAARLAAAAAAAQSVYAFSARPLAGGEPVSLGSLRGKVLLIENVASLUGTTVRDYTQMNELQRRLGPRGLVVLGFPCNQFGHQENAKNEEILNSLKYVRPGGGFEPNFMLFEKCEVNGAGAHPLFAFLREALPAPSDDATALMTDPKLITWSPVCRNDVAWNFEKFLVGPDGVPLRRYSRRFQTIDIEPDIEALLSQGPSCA

For `Nc1ncnc2c1ncn2[C@@H]1O[C@@H]2COP(O)(=S)O[C@H]2[C@H]1O` (stereo not given in full), the values for the activity change, negative = inhibition in test [1] and in test [2] were 2.11% [at 19.1 µM] and 16.2% [at 10.7 µM], respectively. In addition, the Potency result in test [3] is “inactive”. Moreover, the results for the outcome in test [4], in test [5] and in test [6] were “inactive [at 9.52 µM]”, “inactive [at 9.73 µM]” and “inactive [at 11.6 µM]”, respectively. Also, in test [7], the activity change, negative = thiol reactive was -11.9% [at 11.5 µM]. In addition, the activity, negative = inhibition in [8] is 0.0656% [at 11.6 µM]. Further, the values for the max response in the test with CRL-7250 and in the test on NIH3T3 were 1.79% and 4.38%, respectively. In addition, the activity change, negative = cytotoxicity in the test on C33A is 2.33% [at 11.6 µM]; in the test on CAOV3, 2.86% [at 11.6 µM]; in the test on CASKI, -3.97% [at 11.6 µM]; in the test with Es-2, 5.19% [at 11.6 µM]; in the test with Hek293T, 0.669% [at 11.6 µM]; with JEG-3, 6.35% [at 11.6 µM]. Further, the activity change, negative = cytotoxicity is 0.349% [at 11.6 µM] with OV90, 15.5% [at 11.6 µM] in the test with PA-1, 2.4% [at 11.6 µM] in the test on Tov-21-G and 7.56% [at 11.6 µM] in the test on Tov112D.
As for `C#C[C@]1(O)CC[C@H]2[C@@H]3CC[C@H]4Cc5nc6nc7ccccc7n6cc5C[C@]4(C)[C@H]3CC[C@@]21C`, the Potency result (in test [1]; in [4]; in [5]; in [7]; in test [8]; in the test with C33A) was “inactive” each time. For the same compound, the Potency result in the test on CAOV3, in the test with CASKI, with Es-2, with Hek293T, in the test on JEG-3 and in the test with OV90 was “inactive” throughout. Further, the Potency result in the test on PA-1 and in the test on Tov112D was “inactive” in each case. Besides, the call in test [6] was inactive. The max response in the test with CRL-7250 is 1.18%.
As for `CN1CCC2=C(C1)c1ccccc1Cc1ccccc12`, the Potency result in test [1], in [2], in test [3], in test [4], in test [5] and in [7] was “inactive” each time. Also, the Potency result (in [8]; in the test on C33A; with CAOV3; with CASKI; with Es-2; in the test with Hek293T) was “inactive” in each case. Moreover, the Potency result in the test on JEG-3, with OV90, in the test with PA-1, with Tov-21-G and in the test with Tov112D was “inactive” each time. Further, the call in the test on CRL-7250 was inactive. Further, in the test on NIH3T3, the max response is 0.135%.
For the compound `CCC1C2CC3C4N(C)c5ccccc5C45CC(C2C5O)N3C1O` (stereo not given), the Potency result (in [1]; in test [2]; in [4]; in test [5]; in test [8]; in the test with C33A) was “inactive” throughout. In addition, the Potency entry in the test with CAOV3, in the test on CASKI, in the test with Es-2, with Hek293T, in the test on JEG-3 and with OV90 was “inactive” each time. Besides, the Potency result with PA-1, in the test with Tov-21-G and in the test on Tov112D was “inactive” in each case. Moreover, the compound was classed as inactive in test [6]. Also, the max response in the test on CRL-7250 is -9.12%; with NIH3T3, 2.24%.
As to `CC1=CC(=O)[C@@H](O)[C@@]2(C)C1C[C@H]1OC(=O)[C@H](O)[C@@]3(O)[C@@H](C)[C@@H](O)[C@H](O)C2[C@@]13C` (stereo not given in full), the Potency entry in [1], in test [2], in test [3], in [4], in [5] and in test [7] was “inactive” throughout. Further, the Potency entry (in [8]; in the test with CASKI; in the test on JEG-3) was “inactive” throughout. The result in [6] was inactive. The figures for the Potency with CRL-7250 and in the test with Tov-21-G were 2.86 µM (active) and 11.2 µM (active), respectively.
